Test results from PubChem BioAssay (NCI).
Compounds without any hit were thinned out: in the full panel of roughly 83,000, 20% have a hit.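 Treatment: one concentration, 48 hours, 96-well format. Scoring: percent growth, with anything below 10 considered active.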 Calls of active or inactive are those of the source.

How the values were obtained:
Experiment in all cases: NCI-60 one-dose screen, 48 h (100 = growth as untreated, 0 = no growth, -100 = all killed)
Details in all cases: 10 µM
SK-MEL-2 melanoma = test system: SK-MEL-2 melanoma
EKVX NSCLC = test system: EKVX NSCLC
SN12C renal = test system: SN12C renal
UO-31 renal = test system: UO-31 renal
TK-10 renal = test system: TK-10 renal
ACHN renal = test system: ACHN renal
CAKI-1 renal = test system: CAKI-1 renal
A498 renal = test system: A498 renal
CCRF-CEM leukemia = test system: CCRF-CEM leukemia
MOLT-4 leukemia = test system: MOLT-4 leukemia
SR leukemia = test system: SR leukemia
RPMI-8226 leukemia = test system: RPMI-8226 leukemia
OVCAR-8 ovarian = test system: OVCAR-8 ovarian
OVCAR-5 ovarian = test system: OVCAR-5 ovarian
OVCAR-4 ovarian = test system: OVCAR-4 ovarian
SK-OV-3 ovarian = test system: SK-OV-3 ovarian
IGROV1 ovarian = test system: IGROV1 ovarian
OVCAR-3 ovarian = test system: OVCAR-3 ovarian
HS 578T breast = test system: HS 578T breast
NCI/ADR-RES ovarian = test system: NCI/ADR-RES ovarian

Measured: growth

Cc1cc(=O)oc2cc(OCCCCOc3ccc(/C=C/C(=O)Nc4ccc(F)c(Cl)c4)cc3)ccc12
inactive: SK-MEL-2 melanoma 117% | EKVX NSCLC 96.4% | SN12C renal 96.4% | UO-31 renal 86.1% | TK-10 renal 112% | ACHN renal 107% | CAKI-1 renal 96% | A498 renal 108% | CCRF-CEM leukemia 92.7% | MOLT-4 leukemia 93.5% | SR leukemia 89% | RPMI-8226 leukemia 92.6% | OVCAR-8 ovarian 85.2% | OVCAR-5 ovarian 101% | OVCAR-4 ovarian 37.9% | SK-OV-3 ovarian 122% | IGROV1 ovarian 109% | OVCAR-3 ovarian 97.2% | HS 578T breast 111%

O=C1CCC(N2Cc3cc(CC(=O)Nc4ccc(N5CCCCC5)cc4)ccc3C2=O)C(=O)N1 (centres undefined)
active: MOLT-4 leukemia -7.39%
inactive: SK-MEL-2 melanoma 74.7% | EKVX NSCLC 83.4% | SN12C renal 46.7% | UO-31 renal 21% | TK-10 renal 67.5% | ACHN renal 92.4% | CAKI-1 renal 87.6% | A498 renal 12.7% | CCRF-CEM leukemia 16.9% | SR leukemia 77.2% | RPMI-8226 leukemia 66.4% | OVCAR-8 ovarian 20.9% | OVCAR-5 ovarian 70.5% | OVCAR-4 ovarian 31.1% | SK-OV-3 ovarian 61% | IGROV1 ovarian 31.8% | OVCAR-3 ovarian 53.9% | HS 578T breast 27.4% | NCI/ADR-RES ovarian 25.2%

CN1CCN(Cc2ccc(NC(=O)c3cncc(C#Cc4cnc5ccc(N[C@H]6CCOC6)nn45)c3)cc2C(F)(F)F)CC1
active: SK-MEL-2 melanoma -94.3% | EKVX NSCLC -99.4% | SN12C renal -93.1% | UO-31 renal -95.6% | TK-10 renal -69.8% | ACHN renal -100% | CAKI-1 renal -96.7% | A498 renal -94.7% | CCRF-CEM leukemia -2.23% | MOLT-4 leukemia -9.84% | SR leukemia -21.7% | RPMI-8226 leukemia -35.1% | OVCAR-8 ovarian -94.4% | OVCAR-5 ovarian -72% | OVCAR-4 ovarian -65.3% | SK-OV-3 ovarian -63.8% | IGROV1 ovarian -74.6% | OVCAR-3 ovarian -93.7% | HS 578T breast -42.7%

CC(=O)c1ccc(Nc2nc(SC(C)C)nc(-c3ccccc3)c2C#N)cc1
active: UO-31 renal -53.6% | TK-10 renal 6.61% | ACHN renal -56.9% | CAKI-1 renal 8.35% | OVCAR-8 ovarian 5.17% | OVCAR-4 ovarian -19.1% | IGROV1 ovarian 8.92%
inactive: SK-MEL-2 melanoma 111% | EKVX NSCLC 39.7% | SN12C renal 10.9% | A498 renal 94.7% | CCRF-CEM leukemia 97.5% | MOLT-4 leukemia 82.9% | SR leukemia 70% | RPMI-8226 leukemia 90.3% | OVCAR-5 ovarian 55.8% | SK-OV-3 ovarian 36.2% | OVCAR-3 ovarian 25.3% | HS 578T breast 28.2%

OCCCNc1oc(-c2ccccc2)nc1[P+](c1ccccc1)(c1ccccc1)c1ccccc1
active: SK-MEL-2 melanoma -34.1% | SN12C renal -0.273% | MOLT-4 leukemia 6.77% | SR leukemia 1.71% | RPMI-8226 leukemia 4.55% | OVCAR-8 ovarian 8.02% | SK-OV-3 ovarian -4.9% | IGROV1 ovarian -19.4% | OVCAR-3 ovarian -8.66% | HS 578T breast -13.3%
inactive: EKVX NSCLC 14.3% | UO-31 renal 69.8% | TK-10 renal 20.9% | ACHN renal 51% | CAKI-1 renal 58.6% | A498 renal 22.5% | CCRF-CEM leukemia 10.5% | OVCAR-5 ovarian 26.2% | OVCAR-4 ovarian 16.6% | NCI/ADR-RES ovarian 95%

N#Cc1ccc(NC(=O)CSc2ccc(-c3ccc(Br)cc3)nn2)cc1
inactive: SK-MEL-2 melanoma 57.9% | EKVX NSCLC 72.4% | SN12C renal 73.5% | UO-31 renal 54.6% | TK-10 renal 103% | ACHN renal 64.5% | CAKI-1 renal 67.2% | A498 renal 89.4% | CCRF-CEM leukemia 57.9% | MOLT-4 leukemia 42.6% | SR leukemia 46.6% | RPMI-8226 leukemia 57.6% | OVCAR-8 ovarian 76.3% | OVCAR-5 ovarian 88.2% | OVCAR-4 ovarian 59% | SK-OV-3 ovarian 86.1% | IGROV1 ovarian 74.6% | OVCAR-3 ovarian 76.6% | HS 578T breast 72.9% | NCI/ADR-RES ovarian 35.7%

Cc1noc2c(Cc3ccc([N+](=O)[O-])cc3)nn(CC(=O)N/N=C/c3ccc(Br)cc3)c(=O)c12
inactive: SK-MEL-2 melanoma 116% | EKVX NSCLC 90.2% | SN12C renal 81% | UO-31 renal 57.7% | TK-10 renal 112% | ACHN renal 43.6% | CAKI-1 renal 84% | A498 renal 121% | CCRF-CEM leukemia 103% | MOLT-4 leukemia 103% | SR leukemia 97.6% | RPMI-8226 leukemia 91.2% | OVCAR-8 ovarian 48.9% | OVCAR-5 ovarian 96.9% | OVCAR-4 ovarian 17.9% | SK-OV-3 ovarian 86.2% | IGROV1 ovarian 95.9% | OVCAR-3 ovarian 50.1% | HS 578T breast 41.5% | NCI/ADR-RES ovarian 88.5%

CN1C/C(=C\c2ccc(O)cc2O)c2[o+]c3cc(O)ccc3cc2C1
active: SR leukemia 2.85% | OVCAR-3 ovarian -8.86%
inactive: SK-MEL-2 melanoma 46.5% | EKVX NSCLC 78% | SN12C renal 39.9% | UO-31 renal 63.6% | TK-10 renal 82.4% | ACHN renal 71.9% | CAKI-1 renal 70.1% | A498 renal 117% | CCRF-CEM leukemia 41.1% | MOLT-4 leukemia 37.8% | RPMI-8226 leukemia 33% | OVCAR-8 ovarian 62.7% | OVCAR-5 ovarian 72.1% | OVCAR-4 ovarian 68.2% | SK-OV-3 ovarian 105% | IGROV1 ovarian 34.8% | HS 578T breast 50.1%

O=C(/C=C/Nc1ccccc1)c1ccc2c(c1)Nc1ccccc1S2
inactive: SK-MEL-2 melanoma 78.1% | EKVX NSCLC 81.4% | SN12C renal 69.2% | UO-31 renal 93.1% | TK-10 renal 96.2% | ACHN renal 84.3% | CAKI-1 renal 91.5% | A498 renal 120% | CCRF-CEM leukemia 94.2% | MOLT-4 leukemia 89.7% | SR leukemia 87.8% | RPMI-8226 leukemia 90.9% | OVCAR-8 ovarian 33.5% | OVCAR-5 ovarian 87.7% | OVCAR-4 ovarian 49.2% | SK-OV-3 ovarian 86.3% | IGROV1 ovarian 87.3% | OVCAR-3 ovarian 91.1% | HS 578T breast 63% | NCI/ADR-RES ovarian 61.2%

O=C(CNc1nc(-c2ccccc2)cs1)Nc1ccc(Cl)cc1
active: SK-MEL-2 melanoma -84.1% | EKVX NSCLC -95.3% | SN12C renal -97.2% | UO-31 renal -99.8% | TK-10 renal -93.9% | ACHN renal -100% | CAKI-1 renal -82.4% | A498 renal -93.4% | MOLT-4 leukemia -26.5% | SR leukemia -18.7% | RPMI-8226 leukemia 2.96% | OVCAR-8 ovarian -28.8% | OVCAR-5 ovarian -95.4% | OVCAR-4 ovarian -33.8% | SK-OV-3 ovarian -82.9% | IGROV1 ovarian -78.6% | OVCAR-3 ovarian -36.6% | HS 578T breast -3.04%
inactive: CCRF-CEM leukemia 12.3%

Cc1ccc2nc3c(nc2c1)c1cc(I)ccc1n3CCN(C)C
active: UO-31 renal 8.11% | ACHN renal 6.64% | CAKI-1 renal 8.68%
inactive: SK-MEL-2 melanoma 52.2% | EKVX NSCLC 30.9% | SN12C renal 21.4% | TK-10 renal 48.9% | A498 renal 62.9% | CCRF-CEM leukemia 32.7% | MOLT-4 leukemia 10% | SR leukemia 10.8% | RPMI-8226 leukemia 22% | OVCAR-8 ovarian 23.6% | OVCAR-5 ovarian 31.9% | OVCAR-4 ovarian 27.2% | SK-OV-3 ovarian 39% | IGROV1 ovarian 13.9% | OVCAR-3 ovarian 40.8% | HS 578T breast 23.9%

COc1ccc(/C=C/C(=O)c2ccc(N3CCN(C)CC3)cc2)c(C(F)(F)F)c1
inactive: SK-MEL-2 melanoma 94.6% | EKVX NSCLC 49% | SN12C renal 42.5% | UO-31 renal 44.2% | TK-10 renal 71.7% | ACHN renal 55.6% | CAKI-1 renal 41.4% | A498 renal 59.5% | CCRF-CEM leukemia 27.3% | MOLT-4 leukemia 10.8% | OVCAR-8 ovarian 49.6% | OVCAR-5 ovarian 86.4% | OVCAR-4 ovarian 43.9% | SK-OV-3 ovarian 63.7% | IGROV1 ovarian 55% | OVCAR-3 ovarian 46.9% | HS 578T breast 18.8% | NCI/ADR-RES ovarian 59.3%
active: SR leukemia 7.12% | RPMI-8226 leukemia 0.333%

COc1cc2c3c(n(CCCN4CCOCC4)c(=O)c2cc1OC)-c1nc2c(cc1C3=O)OCO2
inactive: SK-MEL-2 melanoma 111% | EKVX NSCLC 48.8% | UO-31 renal 15.3% | TK-10 renal 79.5% | A498 renal 76.9% | CCRF-CEM leukemia 14.4% | MOLT-4 leukemia 24.7% | SR leukemia 12.5% | RPMI-8226 leukemia 18.7% | OVCAR-8 ovarian 30.3% | OVCAR-5 ovarian 37.2% | IGROV1 ovarian 36.7% | HS 578T breast 71.6% | NCI/ADR-RES ovarian 17.1%
active: SN12C renal 8.3% | ACHN renal -11.7% | CAKI-1 renal 6.77% | OVCAR-4 ovarian 6.71% | SK-OV-3 ovarian -4.15% | OVCAR-3 ovarian 8.69%

O=C(Nc1nc2ccccc2s1)c1ccc(Br)cc1
inactive: SK-MEL-2 melanoma 96.1% | EKVX NSCLC 63.5% | SN12C renal 89.9% | UO-31 renal 76.1% | TK-10 renal 104% | ACHN renal 94.8% | CAKI-1 renal 91.1% | A498 renal 115% | CCRF-CEM leukemia 85.6% | MOLT-4 leukemia 74.3% | SR leukemia 80.1% | RPMI-8226 leukemia 64.2% | OVCAR-8 ovarian 98.5% | OVCAR-5 ovarian 92.9% | OVCAR-4 ovarian 80.6% | SK-OV-3 ovarian 104% | IGROV1 ovarian 75.1% | OVCAR-3 ovarian 111% | HS 578T breast 95.5% | NCI/ADR-RES ovarian 76.7%

Nc1nnc(-c2c[nH]c3ncccc23)c(-c2c[nH]c3ccc(Br)cc23)n1
inactive: SK-MEL-2 melanoma 23.7% | EKVX NSCLC 53.1% | SN12C renal 45.2% | UO-31 renal 35.6% | TK-10 renal 44.9% | ACHN renal 35.1% | CAKI-1 renal 23.1% | A498 renal 48.4% | CCRF-CEM leukemia 39.8% | MOLT-4 leukemia 12.7% | SR leukemia 19.1% | RPMI-8226 leukemia 38.7% | OVCAR-8 ovarian 46.2% | OVCAR-5 ovarian 68.2% | OVCAR-4 ovarian 55.7% | SK-OV-3 ovarian 55.3% | IGROV1 ovarian 25.7% | OVCAR-3 ovarian 52.6% | HS 578T breast 33.7% | NCI/ADR-RES ovarian 98.6%

O=C(CSc1nnc(-c2ccc3nc(-c4ccc(Cl)cc4)[nH]c3c2)o1)Nc1ccc(Br)cc1
active: SK-MEL-2 melanoma -69.6% | SN12C renal -89.2% | ACHN renal -62.5% | CAKI-1 renal -27.8% | CCRF-CEM leukemia 6.06% | MOLT-4 leukemia -0.919% | SR leukemia 3.26% | RPMI-8226 leukemia 0.539% | OVCAR-8 ovarian -43.5% | OVCAR-3 ovarian -15.9% | HS 578T breast -16.5%
inactive: EKVX NSCLC 27.9% | UO-31 renal 21.9% | TK-10 renal 86% | A498 renal 66.1% | OVCAR-5 ovarian 39.5% | OVCAR-4 ovarian 16.4% | SK-OV-3 ovarian 60.2% | IGROV1 ovarian 23.2% | NCI/ADR-RES ovarian 10.9%
